High-throughput results as filed in PubChem.
Most compounds without a hit are left out; they make up all but 0.35% or so of the library.
Vif-A3G inh: blocks the Vif interaction with human APOBEC3G | Q9HC16 | HeLa A3G-eYFP + Vif (tagged APOBEC3G with the HIV-1 protein that degrades it), YFP fluorescence, overnight | Potency, µM (top dose mostly 46.1 µM), without a hit: at the top dose activity, negative = active, actives largely listed as inhibitors | 0.076% of 410,000 active | AID 602310; note: % is set by controls: 0 for no effect and ±100 for the full control effect; nearly all actives have a fitted effect of over 60% in size
Target sequence (Q9HC16 whole entry, looked up): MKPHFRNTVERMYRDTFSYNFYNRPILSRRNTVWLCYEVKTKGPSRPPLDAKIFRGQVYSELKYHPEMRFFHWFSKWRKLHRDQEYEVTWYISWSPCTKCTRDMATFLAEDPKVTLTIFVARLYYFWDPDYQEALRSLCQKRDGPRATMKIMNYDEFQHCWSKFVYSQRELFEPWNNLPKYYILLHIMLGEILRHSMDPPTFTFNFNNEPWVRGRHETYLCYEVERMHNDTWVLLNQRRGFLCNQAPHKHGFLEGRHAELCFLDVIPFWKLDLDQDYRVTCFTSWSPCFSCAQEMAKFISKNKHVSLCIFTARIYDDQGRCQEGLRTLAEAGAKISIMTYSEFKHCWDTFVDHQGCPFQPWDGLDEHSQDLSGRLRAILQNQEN
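Read-out is eYFP fluorescence (Ex 488/Em 500-530) from Vif-expressing HeLa A3G-eYFP cells; more signal means A3G escaped Vif-mediated degradation. Cells plated overnight, compound pinned in, incubated overnight at 37 deg C.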
Glioma ERSR ind: inducers of ER stress response in human glioma cells; U87-MG GRP78 promoter luciferase reporter, 16 h; 0.02% of 420,000 active; Potency, µM, without a hit: top-dose activation, usual class: activators; note: series mostly up to about 76 µM; % of control where 0% means no effect; nearly all actives have a fitted effect of over 35% in size
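Stably transfected U87-MG human glioma cells carrying a GRP78-based luminescent sensor were seeded at 1000 cells/well, pin-dosed with compounds and incubated 16 h. Luciferase reagent was then added, and end-point luminescence was read after 10 min at room temperature.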
Vif-A3F inh: inhibitors of Vif-A3F interaction | HeLa A3F-eYFP + Vif (tagged APOBEC3F with the HIV-1 protein that degrades it), YFP fluorescence increase | Potency, µM (titrated, usually from 46.1 µM), for the others: at the top dose activity, negative = active | 0.2% of 390,000 active | AID 602313; note: % of control where 0% means no effect; nearly all actives have a fitted effect of over 65% in size
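HeLa cells stably expressing Vif plus C-terminally eYFP-tagged A3F were seeded, incubated overnight at 37 deg C, dosed with compound, incubated overnight again at 37 deg C. Yellow fluorescence (Ex 488/Em 500-530) reported blocked Vif-mediated A3F-eYFP degradation.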
Epigenetic reg: regulators of epigenetic silencing causing reporter derepression in mouse cells. 0.2% of 280,000 active. Potency, µM (series often up to 53.9 µM), for the others: at the highest dose GFP activation, hits mostly activators. murine LDR cells, GFP reporter derepression, 30 h. AID 1865; note: % of control where 0% means no effect; nearly all actives have a fitted effect of over 60% in size
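Murine LDR cells carrying a silenced, genomically integrated CMV-driven GFP reporter were exposed to compound for 30 hours at 37 C. After PBS washes, GFP-positive cells (20–120 um objects) were counted by laser-scanning microplate cytometry.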
The depositor's hits bear a star. Calls come from the whole dose curve; as a rule, active = well fitted curve in the direction sought with a large enough effect; inconclusive = small, poorly fitted or top-dose-only effect, or another doubt; inactive = no such curve, though single readings can be large; an effect the other way counts as inactive or inconclusive. Potency is the fitted concentration of half-maximal effect.

How did CCOC(=O)c1c(-c2ccccc2)csc1NC(=O)/C(C#N)=C/c1ccc(OC)c(OC)c1 do in these assays?
Vif-A3G inh: -0.7%; Glioma ERSR ind: -5.0%; Vif-A3F inh: -12.0%; Epigenetic reg: 0.0%

Results for COc1cc2c(cc1OC)C1=CC(=O)C(=O)N1C(C)(C)C2 ?
Vif-A3G inh: 7.08µM*; Glioma ERSR ind: -4.1%; Vif-A3F inh: inconclusive; Epigenetic reg: 1.1%

What do the screens show for `CCOc1ccc(C(=O)COC(=O)Cc2n[nH]c(=O)c3ccccc23)cc1`?
Vif-A3G inh: 8.91µM*; Glioma ERSR ind: -6.0%; Vif-A3F inh: 8.5%

How did O=C(CN1CCOCC1)NCc1cc([N+](=O)[O-])ccc1O do in these assays?
Vif-A3G inh: -4.7%; Glioma ERSR ind: -0.8%; Vif-A3F inh: 0.1%

How did COc1cccc(C2c3c(-c4ccccc4O)n[nH]c3C(=O)N2CCc2ccc(OC)c(OC)c2)c1 (centres undefined) do in these assays?
Vif-A3G inh: -2.7%; Glioma ERSR ind: -4.2%; Vif-A3F inh: 6.4%; Epigenetic reg: -1.9%

Results for CC[n+]1ccccc1/C=C/c1ccc(N(C)C)cc1 ?
Vif-A3G inh: inconclusive; Glioma ERSR ind: -3.4%; Vif-A3F inh: 22.4µM*; Epigenetic reg: 15.8µM*

Results for CN1/C(=C\C=C2/C(=O)Oc3ccccc3C2=O)C(C)(C)c2ccccc21 ?
Vif-A3G inh: 6.6%; Glioma ERSR ind: -1.2%; Vif-A3F inh: inconclusive; Epigenetic reg: 14.1µM*

What do the screens show for `CCCCC(=O)N/N=C/c1ccc(-c2ccc([N+](=O)[O-])cc2)o1`?
Vif-A3G inh: -2.7%; Glioma ERSR ind: 19.5%; Vif-A3F inh: -1.6%; Epigenetic reg: -1.2%

How did CN(C)c1ccc(/C=C/c2cc[n+]([O-])cc2)cc1 do in these assays?
Epigenetic reg: 0.0%

What do the screens show for `CN1C(=CC=C2C=C(I)C(=O)C(I)=C2)C(C)(C)c2ccccc21`?
Vif-A3G inh: -1.9%; Glioma ERSR ind: -1.1%; Vif-A3F inh: -8.0%; Epigenetic reg: 0.0%

What do the screens show for `CN(C)c1ccc(C(=O)/C=C/c2ccc(Br)cc2)cc1`?
Vif-A3G inh: -2.2%; Glioma ERSR ind: 8.3%; Vif-A3F inh: -3.1%; Epigenetic reg: 0.0%

How did CCN1CCN(c2nc3ccccn3c(=O)c2C=O)CC1 do in these assays?
Vif-A3G inh: -2.0%; Glioma ERSR ind: -4.1%; Vif-A3F inh: -3.9%

What do the screens show for `CN(C)CC1CCn2c(c(C3=C(c4cn(C)c5ccccc45)C(=O)NC3=O)c3ccccc32)C1` (centres undefined)?
Glioma ERSR ind: -9.1%

How did CCCCCC[n+]1ccccc1/C=C/c1ccc(N(C)C)cc1 do in these assays?
Vif-A3G inh: inconclusive; Glioma ERSR ind: -7.6%

Results for O=Cc1s/c(=N\S(=O)(=O)c2ccccc2)n(CCCCl)c1Cl ?
Vif-A3G inh: inconclusive; Glioma ERSR ind: -14.6%; Vif-A3F inh: 28.2µM*; Epigenetic reg: inconclusive

What do the screens show for `Cc1ccc(NS(=O)(=O)c2ccc(C(=O)N3CC(C)CC(C)C3)cc2)cc1` (centres undefined)?
Vif-A3G inh: 0.1%; Glioma ERSR ind: 39.8µM*; Vif-A3F inh: 2.8%

How did COc1ccc2nc3ccccc3nc2c1NC(=O)c1ccc(Br)cc1 do in these assays?
Vif-A3G inh: inconclusive; Glioma ERSR ind: -3.9%; Vif-A3F inh: 6.31µM*; Epigenetic reg: 4.5%

How did CCN(CC)c1ccc(/C=C/C(=O)c2ccc(Br)cc2)cc1 do in these assays?
Vif-A3G inh: inconclusive; Glioma ERSR ind: -2.4%; Vif-A3F inh: 25.1µM*; Epigenetic reg: 15.8%

What do the screens show for `NC(=S)N/N=C/c1ccc(-c2cccc([N+](=O)[O-])c2)o1`?
Vif-A3G inh: -4.2%; Glioma ERSR ind: 4.3%; Vif-A3F inh: inconclusive; Epigenetic reg: 15.8µM*

Results for CCOC(=O)COn1c(=O)c(-c2ccc(Br)cc2)[n+]([O-])c2ccccc21 ?
Vif-A3G inh: -0.1%; Glioma ERSR ind: 0.3%; Vif-A3F inh: 1.78µM*

Results for COc1ccccc1Oc1ccc(NC(=O)c2ccc(Cl)cc2)cc1 ?
Vif-A3G inh: 2.8%; Glioma ERSR ind: 6.4%; Vif-A3F inh: 2.3%; Epigenetic reg: 2.3%

Results for CCn1nc(-c2ccccc2)c(-c2ccccc2)c(C(=O)Nc2ccc(S(N)(=O)=O)cc2)c1=O ?
Vif-A3G inh: -3.5%; Glioma ERSR ind: -2.4%; Vif-A3F inh: 0.7%; Epigenetic reg: -0.9%

What do the screens show for `CC(C)(C)NC(=S)N/N=C\c1ccc(-c2ccc([N+](=O)[O-])cc2)o1`?
Vif-A3G inh: 10µM*; Glioma ERSR ind: 6.0%; Vif-A3F inh: 25.1µM*; Epigenetic reg: 12.6µM*

Results for N#CCC(=O)N/N=C/c1ccc(N2N=C(c3ccccc3)CC2c2ccccc2)cc1 (centres undefined) ?
Vif-A3G inh: inconclusive; Glioma ERSR ind: -1.6%; Vif-A3F inh: 6.31µM*

What do the screens show for `CC(C)CN1C(=O)/C(=C/c2c(N3CCc4ccccc4C3)nc3ccccn3c2=O)SC1=S`?
Epigenetic reg: 4.47µM*

What do the screens show for `CN(C)c1ccc(/C=C/C(=O)c2cc(Cl)ccc2O)cc1`?
Vif-A3G inh: -9.0%; Glioma ERSR ind: 8.6%; Vif-A3F inh: -10.9%; Epigenetic reg: -0.4%

Results for Cc1cc2nc(/C(C#N)=C\c3ccc(-c4ccccc4C(=O)O)o3)[nH]c2cc1C ?
Vif-A3G inh: 8.0%; Glioma ERSR ind: 2.8%; Vif-A3F inh: -319.1%

How did CCOC(=O)c1c(-c2ccccc2)csc1NC(=O)/C(C#N)=C/c1ccc(O)c(OC)c1 do in these assays?
Vif-A3G inh: 6.2%; Glioma ERSR ind: 2.3%; Vif-A3F inh: inconclusive; Epigenetic reg: 25.1µM*

How did Cc1nc2ccn(Cc3ccco3)c(=O)c2cc1C(=O)N1CCN(c2ccccc2F)CC1 do in these assays?
Vif-A3G inh: 0.0%; Glioma ERSR ind: -1.9%; Vif-A3F inh: -7.7%; Epigenetic reg: 0.0%

How did CCCC(=O)N1CCCC(c2cc(C(=O)Nc3ccccc3)no2)C1 (centres undefined) do in these assays?
Vif-A3G inh: -7.0%; Glioma ERSR ind: -11.0%

How did Cc1cccc2cc(C#N)c(SCC(=O)Nc3ccccc3N3CCOCC3)nc12 do in these assays?
Vif-A3G inh: -11.4%; Glioma ERSR ind: -5.5%; Vif-A3F inh: -11.8%; Epigenetic reg: -2.0%

How did CN(C)c1ccc(/C=C/c2cc[n+](C)cc2)cc1 do in these assays?
Vif-A3G inh: inconclusive; Glioma ERSR ind: -3.0%; Vif-A3F inh: inconclusive; Epigenetic reg: 11.2µM*

Results for Cc1ccc(/C=C/c2ccc(N(C)C)cc2)[n+](C)c1 ?
Vif-A3G inh: 11.2µM*; Glioma ERSR ind: -11.1%; Vif-A3F inh: inconclusive

What do the screens show for `COc1cc(Cl)c(C)cc1NC(=O)Cn1ncc2c(=O)oc3ccccc3c21`?
Vif-A3G inh: 1.5%; Glioma ERSR ind: -4.3%; Vif-A3F inh: -2.3%; Epigenetic reg: 3.9%

What do the screens show for `Cc1ccc2nc(/C(C#N)=C\c3ccc(N4CCOCC4)o3)[nH]c2c1`?
Vif-A3G inh: inconclusive; Glioma ERSR ind: 7.5%; Vif-A3F inh: -15.2%; Epigenetic reg: 14.1µM*
